In PubChem BioAssay (Tox21):
Inconclusive results are not listed. Calls of active or inactive are those of the source. Unless noted, calls come from the whole dose curve.

Columns and labels:
[1] = target: Peroxisome proliferator-activated receptor delta (Homo sapiens) (UniProt Q03181); assay: qHTS assay to identify small molecule agonists of the peroxisome proliferator-activated receptor delta (PPARd) signaling pathway (AID 743212)
Procedure, shortened: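 GeneBLAzer PPARd UAS-bla HEK293H cells (beta-lactamase reporter under UAS control), plated and rested 5 h at 37 C, then exposed to compounds in DMSO at 37 C; LiveBLAzer B/G FRET substrate added, 2 h room temperature, fluorescence read.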

[2] = qHTS assay to identify small molecule antagonists of the peroxisome proliferator-activated receptor delta (PPARd) signaling pathway - cell viability counter screen (AID 743213; active = well fitted curve in the direction sought with a large enough effect in the repeat runs; an effect the other way counts as inactive or inconclusive; note: nearly all actives have a fitted effect of over 50% in size)
Procedure, shortened: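 HEK293H cells with the PPARd UAS-bla reporter, co-treated 17 h at 37 C with compounds and L165041 (300 nM final), were lysed with CellTiter-Glo. Luminescence indicated viable cell content.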

[3] = target: Peroxisome proliferator-activated receptor delta (Homo sapiens) (UniProt Q03181); assay: qHTS assay to identify small molecule antagonists of the peroxisome proliferator-activated receptor delta (PPARd) signaling pathway (AID 743215; active = well fitted inhibition curve with a large enough effect in the signal ratio in the repeat runs, not every such curve was filed as active; the % refers to the signal ratio;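 note: cells stimulated with agonist L165041 at 300 nM final during compound exposure; series mostly up to about 62 µM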)
Procedure, shortened: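 PPARd-bla HEK293H cells (UAS-bla reporter) preincubated 5 h, then given compound plus 300 nM final L165041 agonist for 17 h at 37 C. Beta-lactamase activity read by LiveBLAzer B/G FRET substrate fluorescence after 2 h at room temperature.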

[4] = qHTS assay to identify small molecule agonists of the farnesoid-X-receptor (FXR) signaling pathway - cell viability counter screen (AID 743218; active = well fitted curve in the direction sought with a large enough effect in the repeat runs; an effect the other way counts as inactive or inconclusive; note: nearly all actives have a fitted effect of over 45% in size)
Procedure, shortened: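 FXR-UAS-bla HEK 293T cells exposed to compounds for 16 h at 37C. Cytotoxicity read in the same wells by CellTiter-Glo luminescence after 30 min at room temperature, following the beta-lactamase FRET read.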

[5] = target: Bile acid receptor (Homo sapiens) (UniProt Q96RI1); assay: qHTS assay to identify small molecule agonists of the farnesoid-X-receptor (FXR) signaling pathway (AID 743220; active = well fitted activation curve with a large enough effect in the signal ratio in the repeat runs, not every such curve was filed as active; the % refers to the signal ratio)
Chain of Bile acid receptor (Homo sapiens) (Q96RI1 whole entry, looked up): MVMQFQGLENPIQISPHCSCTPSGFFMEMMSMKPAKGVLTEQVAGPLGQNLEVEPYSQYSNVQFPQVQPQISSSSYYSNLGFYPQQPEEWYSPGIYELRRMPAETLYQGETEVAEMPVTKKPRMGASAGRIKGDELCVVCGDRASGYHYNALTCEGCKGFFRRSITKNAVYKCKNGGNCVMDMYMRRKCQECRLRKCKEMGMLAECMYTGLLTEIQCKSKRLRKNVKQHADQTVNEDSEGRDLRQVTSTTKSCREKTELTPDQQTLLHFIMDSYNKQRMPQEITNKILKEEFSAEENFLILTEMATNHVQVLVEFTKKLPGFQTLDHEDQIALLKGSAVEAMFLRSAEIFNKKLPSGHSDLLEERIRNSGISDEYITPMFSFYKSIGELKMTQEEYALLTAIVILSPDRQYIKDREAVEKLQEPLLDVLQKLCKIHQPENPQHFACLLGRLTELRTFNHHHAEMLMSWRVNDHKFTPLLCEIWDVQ
Procedure, shortened: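 Beta-lactamase reporter under UAS control in GeneBLAzer FXR HEK 293T cells (5000/well) measured with LiveBLAzer FRET substrate after 2 h at room temperature. Compound exposure lasted 16 h at 37C.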

[6] = qHTS assay to identify small molecule antagonists of the farnesoid-X-receptor (FXR) signaling pathway - cell viability counter screen (AID 743221; active = well fitted cell-killing curve with a large enough effect in the repeat runs, not every such curve was filed as active; note: nearly all actives have a fitted effect of over 50% in size)
Procedure, shortened: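 Quantitative HTS of the Tox21 10K library run in parallel with the beta-lactamase reporter read. HEK 293T cells carrying a UAS-driven bla reporter got compound and 50 uM CDCA (final) for 16 h; ATP-based luminescence followed.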

[7] = qHTS assay to identify small molecule antagonists of the vitamin D receptor (VDR) signaling pathway - cell viability counter screen (AID 743225; active = well fitted curve in the direction sought with a large enough effect in the repeat runs; an effect the other way counts as inactive or inconclusive; note: nearly all actives have a fitted effect of over 50% in size)
Procedure, shortened: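 Cells (VDR-UAS-bla HEK 293T) are plated, rested 4 h at 37C, dosed with compound and 3 nM final 1-alpha,25-dihydroxy vitamin D3, and incubated 16 h. Viability is taken from CellTiter-Glo luminescence in the reporter wells.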

[8] = qHTS assay to identify small molecule agonists of the NFkB signaling pathway (AID 1159509; active = well fitted curve in the direction sought with a large enough effect in the signal ratio in the repeat runs, not every such curve was filed as active; the % refers to the signal ratio; note: series mostly up to about 61 µM)
Procedure, shortened: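 After overnight attachment, reporter cells received test compounds, DMSO or positive controls and were incubated 5 hr at 37 C. FRET substrate was then added for 1.5 hr at room temperature before dual-emission fluorescence reading.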

[9] = qHTS assay to identify small molecule agonists of the NFkB signaling pathway - cell viability counter screen (AID 1159515); note: series mostly up to about 61 µM; nearly all actives have a fitted effect of over 55% in size
Procedure, shortened: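 NFkB-bla ME-180 cells, 2,000/well, plated overnight at 37 C; compound added for 5 hr at 37 C. Viability read in the same wells as the bla reporter, by CellTiter-Glo luminescence after 30 min at room temperature.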

[10] = qHTS assay to identify small molecule agonists of the endoplasmic reticulum stress response signaling pathway - cell viability counter screen (AID 1159517);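 note: HeLa cells carrying an ER stress response element beta-lactamase reporter; series mostly up to about 61 µM; nearly all actives have a fitted effect of over 50% in size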
Procedure, shortened: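 Luminescence readout: CellTiter-Glo, 30 min RT, same wells as the ESRE-bla reporter read. HeLa ESRE-bla, 1,500 cells/well, o/n 37 C; cpd 5 hr 37 C/5% CO2.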

[11] = qHTS assay to identify small molecule antagonists of the retinoid-related orphan receptor gamma (ROR-gamma) signaling pathway - cell viability counter screen (AID 1159520; active = well fitted curve in the direction sought with a large enough effect in the repeat runs; an effect the other way counts as inactive or inconclusive; note: nearly all actives have a fitted effect of over 50% in size)
Procedure, shortened: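 Tet-on ROR gamma CHO cells (1,000/well) were plated 4 hr, given compounds in DMSO for 2 hr at 37 C, then induced with 1 uM final doxycycline for 16 hr. Viability was read as ATP by CellTiter-Glo luminescence after 30 min.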

[12] = target: Nuclear receptor ROR-gamma (Homo sapiens) (UniProt P51449); assay: qHTS assay to identify small molecule antagonists of the retinoid-related orphan receptor gamma (ROR-gamma) signaling pathway (AID 1159521; active = well fitted curve in the direction sought with a large enough effect in the repeat runs; an effect the other way counts as inactive or inconclusive)
Procedure, shortened: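 RORγ antagonism is scored from reduced reporter luminescence in Tet-on CHO cells. Induction used 1 uM final doxycycline hyclate for 16 h at 37 C, following a 2 h compound exposure.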

[13] = qHTS assay to identify small molecule agonists of the AP-1 signaling pathway - cell viability counter screen (AID 1159525); note: nearly all actives have a fitted effect of over 55% in size
Procedure, shortened: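 ME-180 AP-1-bla, 2500 cells/well, Opti-MEM + 0.5% dialyzed FBS; overnight 37 °C; cpd 15-pt titration, 5 h 37 °C; CellTiter-Glo 30 min RT; luminescence read; normalised to TOAB and DMSO controls.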

[14] = qHTS assay to identify small molecule agonists of the AP-1 signaling pathway (AID 1159526)
[15] = qHTS assay to identify small molecule agonists of the vitamin D receptor (VDR) signaling pathway - cell viability counter screen (AID 743224; active = well fitted curve in the direction sought with a large enough effect in the repeat runs; an effect the other way counts as inactive or inconclusive)
Procedure, shortened: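 VDR-bla cells, 4 h after plating, exposed to compounds for 16 h at 37C; viability then read in the same wells as CellTiter-Glo luminescence after 30 min at room temperature, following the bla FRET read.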

[16] = target: Vitamin D3 receptor (Homo sapiens) (UniProt P11473); assay: qHTS assay to identify small molecule agonists of the vitamin D receptor (VDR) signaling pathway (AID 743222)
Chain of Vitamin D3 receptor (Homo sapiens) (P11473 whole entry, looked up): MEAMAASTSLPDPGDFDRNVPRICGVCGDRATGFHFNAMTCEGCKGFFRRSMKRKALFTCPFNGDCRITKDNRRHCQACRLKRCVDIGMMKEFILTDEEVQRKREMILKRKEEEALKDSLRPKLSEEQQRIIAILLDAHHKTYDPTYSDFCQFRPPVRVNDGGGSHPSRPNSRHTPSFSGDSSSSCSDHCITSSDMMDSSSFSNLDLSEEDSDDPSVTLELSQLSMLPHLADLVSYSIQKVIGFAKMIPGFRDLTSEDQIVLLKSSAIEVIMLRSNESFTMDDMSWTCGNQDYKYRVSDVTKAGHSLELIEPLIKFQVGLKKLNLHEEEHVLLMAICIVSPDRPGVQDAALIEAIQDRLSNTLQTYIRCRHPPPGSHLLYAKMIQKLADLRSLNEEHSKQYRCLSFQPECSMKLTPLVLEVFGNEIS
Procedure, shortened: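 VDR-bla cells plated 4 h at 37 C, then exposed to compounds for 16 h at 37 C. Beta-lactamase reporter activity measured by fluorescence after 2 h room-temperature loading with LiveBLAzer B/G FRET substrate.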

[17] = target: Vitamin D3 receptor (Homo sapiens) (UniProt P11473); assay: qHTS assay to identify small molecule antagonists of the vitamin D receptor (VDR) signaling pathway (AID 743223; active = well fitted inhibition curve with a large enough effect in the signal ratio in the repeat runs, not every such curve was filed as active; the % refers to the signal ratio)
Procedure, shortened: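 Fluorescence from LiveBLAzer B/G FRET substrate, read after 2 h at room temperature, reflects beta-lactamase reporter activity in VDR-bla cells treated 16 h at 37C with compounds and agonist 1alpha,25-dihydroxyvitamin D3 (3 nM final).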

[18] = target: Retinoic acid receptor RXR-alpha (Homo sapiens) (UniProt P19793); assay: qHTS assay to identify small molecule agonists of the RXR signaling pathway (AID 1159527); note: nearly all actives have a fitted effect of over 35% in size
Chain of Retinoic acid receptor RXR-alpha (Homo sapiens) (P19793 whole entry, looked up): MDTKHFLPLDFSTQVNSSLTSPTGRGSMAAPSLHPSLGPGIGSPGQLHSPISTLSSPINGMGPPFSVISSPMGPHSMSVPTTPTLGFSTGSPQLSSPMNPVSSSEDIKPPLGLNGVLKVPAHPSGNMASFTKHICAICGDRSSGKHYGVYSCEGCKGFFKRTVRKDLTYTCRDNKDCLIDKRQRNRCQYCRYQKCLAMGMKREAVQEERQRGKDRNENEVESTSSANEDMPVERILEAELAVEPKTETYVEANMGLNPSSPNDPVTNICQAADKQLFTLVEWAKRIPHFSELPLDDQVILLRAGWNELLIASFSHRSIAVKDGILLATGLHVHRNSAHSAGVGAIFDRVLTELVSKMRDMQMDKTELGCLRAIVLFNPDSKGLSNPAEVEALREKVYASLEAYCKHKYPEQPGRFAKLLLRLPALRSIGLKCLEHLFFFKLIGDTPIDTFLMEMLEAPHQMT
Procedure, shortened: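 qHTS of the Tox21 10K library in GeneBLAzer RXR-alpha HEK 293T cells carrying a beta-lactamase reporter […]; 16 hr treatment, 9-cis retinoic acid as agonist control, FRET read-out.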

[19] = target: Bile acid receptor (Homo sapiens) (UniProt Q96RI1); assay: qHTS assay to identify small molecule antagonists of the farnesoid-X-receptor (FXR) signaling pathway (AID 743217; active = well fitted inhibition curve with a large enough effect in the signal ratio in the repeat runs, not every such curve was filed as active; the % refers to the signal ratio)
Procedure, shortened: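 FXR-UAS-bla HEK 293T cells (beta-lactamase reporter) given compound plus chenodeoxycholic acid (50 uM final), 16 h at 37C. LiveBLAzer B/G FRET substrate added for 2 h at room temperature; fluorescence read.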

[20] = qHTS assay to identify small molecule agonists of the endoplasmic reticulum stress response signaling pathway (AID 1159516; active = well fitted activation curve with a large enough effect in the signal ratio in the repeat runs, not every such curve was filed as active; the % refers to the signal ratio)
Procedure, shortened: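 CellSensor ESRE-bla HeLa cells, 1,500 per well, plated overnight, then exposed to compounds for 5 hr at 37 C. Beta-lactamase reporter read with LiveBLAzer B/G FRET substrate after 2 hr at room temperature, 405 nm excitation, 460 and 530 nm emission.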

Measured: Potency

Chain of Peroxisome proliferator-activated receptor delta (Homo sapiens) (Q03181 whole entry, looked up): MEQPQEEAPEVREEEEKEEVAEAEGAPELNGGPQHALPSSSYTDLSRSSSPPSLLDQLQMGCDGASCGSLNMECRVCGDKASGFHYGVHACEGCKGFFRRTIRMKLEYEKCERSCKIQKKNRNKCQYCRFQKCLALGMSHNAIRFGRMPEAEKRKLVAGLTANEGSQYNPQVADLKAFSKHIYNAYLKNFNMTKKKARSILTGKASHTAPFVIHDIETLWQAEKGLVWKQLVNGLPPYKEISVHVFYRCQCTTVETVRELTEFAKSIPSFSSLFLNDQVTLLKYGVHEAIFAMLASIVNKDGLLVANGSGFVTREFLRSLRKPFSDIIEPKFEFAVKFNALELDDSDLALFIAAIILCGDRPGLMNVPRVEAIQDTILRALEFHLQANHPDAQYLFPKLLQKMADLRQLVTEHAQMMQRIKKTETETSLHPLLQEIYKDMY

CC(=O)CCc1ccc2c(c1)OCO2
not listed: [15] | [16] | [17] | [18] | [19] | [20]
inactive: all other assays above

Nc1cc(Cl)ccc1O
inactive: [3] | [4] | [6] | [15] | [7] | [8] | [9] | [10] | [11] | [12] | [13]

COP(=S)(OC)Oc1ccc(S(N)(=O)=O)cc1
not listed: [1] | [4] | [15] | [19] | [20]
inactive: all other assays above

C[C@]12CC[C@H]3[C@@H](CCC4=CC(=O)CC[C@@]43C)[C@@H]1CC[C@@H]2C(=O)O
not listed: [3] | [4] | [17] | [18] | [20]
inactive: all other assays above

CSc1nc(N=[N+]=[N-])nc(NC(C)C)n1
not listed: [2] | [3] | [4] | [5] | [19] | [20]
inactive: all other assays above

CCOP(=S)(OCC)Oc1cc(-c2ccccc2)on1
not listed: [3] | [5] | [17] | [18] | [20]
inactive: all other assays above

O=C1OC(c2ccc(O)c(S(=O)(=O)O)c2)(c2ccc(O)c(S(=O)(=O)O)c2)c2c(Br)c(Br)c(Br)c(Br)c21
not listed: [14] | [17] | [19] | [20]
inactive: all other assays above

N#Cc1ccncc1
inactive: [2] | [3] | [6] | [16] | [7] | [8] | [9] | [20] | [10] | [13] | [14]

CC(C)[N+](=O)[O-]
not listed: [1] | [12] | [15] | [19] | [20]
inactive: all other assays above
